Pol beta inh = blocks human DNA polymerase beta activity. P06746. Pol beta primer extension/strand displacement, fluorescence kinetic. Potency, µM (doses to about 114 µM), most hits filed as inhibitors. hit rate 1.3% among 340,000
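Preincubation: enzyme (10 nM) with compound, 15 min, RT. Reaction: substrate added to 50 nM final. Reads: 0 and 10 min. Analysis: normalized, Hill fit.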
WRN inhibitor = inhibitors of human WRN helicase | Q14191 | WRN helicase unwinding, fluorescent forked duplex, kinetic | Potency, µM (series often up to 114 µM), hits mostly inhibitors | hit rate 0.46% among 360,000; note: nearly all actives have a fitted effect of over 55% in size
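Kinetic fluorescence helicase assay: unwinding of a quenched forked DNA duplex (100 nM final) with 2 mM ATP final raises red fluorescence (525/598 nm). Compounds sat 15 min at room temperature with 20 nM WRN beforehand.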
Pol iota inh = DNA polymerase iota (human) inhibition; hit rate 1% among 390,000; AID 588590; Potency, µM (top dose mostly 115 µM), most hits filed as inhibitors; Pol iota fluorescent replication assay, 10 min
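Pol iota at 10 nM preincubated 15 min with compounds at room temperature; reaction started with fluorescent substrate, 50 nM final. Fluorescence read kinetically at 0 and 10 min; buffer-only wells as negative control.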
Pol kappa inh-1 = DNA polymerase kappa (human) inhibition; Q9UBT6; Potency, µM (series often up to 107 µM), most hits filed as inhibitors; hit rate 0.53% among 400,000; purified Pol kappa, fluorescent DNA synthesis assay, 10 min
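10 nM Pol kappa was preincubated with compounds for 15 min at room temperature. Reaction started with 50 nM (final) substrate. Fluorescence read kinetically at 0 and 10 min.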
Pol eta inh-1 = DNA polymerase eta (human) inhibition | Q9Y253 | recombinant Pol eta, fluorescent DNA replication assay | Potency, µM (top dose mostly 114 µM), actives largely listed as inhibitors | hit rate 1.2% among 390,000
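Fluorescent replication assay: 50 nM final substrate added after a 15 min room-temperature compound preincubation with 10 nM enzyme. Signal taken at 0 min and again at 10 min.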
PI5P4Ka inh = inhibitors of human PI5P4K alpha | P48426 | max response, % | PI5P4Kalpha enzyme, ADP-Glo luminescence, 60 min; hits give low values | hit rate 1.2% among 330,000 | AID 652105; active = max response of -50% or lower; inconclusive = between -30% and -50%; inactive = -30% or higher; note: value at the top dose of about 77 µM
Target sequence (P48426 whole entry, looked up): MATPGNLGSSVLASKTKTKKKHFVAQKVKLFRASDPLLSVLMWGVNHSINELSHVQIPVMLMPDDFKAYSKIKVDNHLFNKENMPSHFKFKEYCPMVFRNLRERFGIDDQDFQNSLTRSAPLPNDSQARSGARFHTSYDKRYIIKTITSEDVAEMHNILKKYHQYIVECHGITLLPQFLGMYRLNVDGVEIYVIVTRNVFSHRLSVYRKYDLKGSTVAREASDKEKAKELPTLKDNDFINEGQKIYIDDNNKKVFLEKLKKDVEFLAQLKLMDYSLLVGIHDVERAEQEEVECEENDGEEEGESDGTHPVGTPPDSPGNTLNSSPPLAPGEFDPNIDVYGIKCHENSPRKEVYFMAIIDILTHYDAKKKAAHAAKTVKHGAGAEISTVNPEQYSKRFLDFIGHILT
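Enzyme plus substrate dispensed, test compounds pinned in, then ATP (5 microM final) added. After 60 min at RT, ADP-Glo reagent 1 for 45 min and reagent 2 for 30 min preceded luminescence imaging.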
TbPGK inh = validation of Trypanosoma brucei phosphoglycerate kinase inhibitors. shares compounds with Pol kappa inh-1. Potency, µM (doses to about 57.5 µM), usual class: inhibitors. AID 686980. TbPGK coupled GAPDH assay, Kinase-Glo luminescence. hit rate 79% among 500; note: nearly all actives have a fitted effect of over 65% in size
Pol iota confirm = Human Pol iota inhibitor confirmatory assay | shares compounds with Pol kappa inh-1 | Pol iota primer extension, TAMRA/BHQ fluorescence | Potency, µM, usual class: inhibitors | hit rate 77% among 1,500 | AID 720496
Pol kappa inh-2 = confirmation of human DNA polymerase kappa inhibitors. shares compounds with Pol eta inh-1. purified Pol-kappa, fluorescent strand-displacement substrate. Potency, µM, hits mostly inhibitors. hit rate 76% among 920. AID 720501
Pol eta inh-2 = Pol eta (human) inhibition, cherry-pick confirmation; hit rate 64% among 2,600; Potency, µM, most hits filed as inhibitors; Pol eta primer extension, TAMRA/BHQ fluorescence, 10 min; shares compounds with Pol eta inh-1
Large screens that a line does not name were inactive (follow-up assays come after a bar, where shown). Hits are enriched below; roughly 2.8% of the tested compounds scored in any of these assays. Unless noted, calls come from the whole dose curve; as a rule, active = well fitted curve in the direction sought with a large enough effect; inconclusive = small, poorly fitted or top-dose-only effect, or another doubt; inactive = no such curve, though single readings can be large; an effect the other way counts as inactive or inconclusive.

COCCN1C(=O)C(=O)/C(=C(/O)c2cccc(OC)c2)C1c1ccco1 (stereo not drawn)	Pol beta inh 32µM, Pol iota inh inconclusive, Pol kappa inh-1 inconclusive, Pol eta inh-1 10µM | Pol iota confirm inconclusive | Pol eta inh-2 60
O=C(O)c1ccc(C=NN=Cc2ccco2)cc1	none (no result: Pol beta inh)
O=C1CCCC2=C1C(c1ccc(O)c(O)c1)c1c(ccc3ncccc13)N2 (stereo not drawn)	Pol beta inh 6.3µM, Pol iota inh inconclusive, Pol kappa inh-1 inconclusive, Pol eta inh-1 25µM, PI5P4Ka inh inconclusive | Pol iota confirm 67 | Pol eta inh-2 inconclusive
CCOc1ccc(OCC(=O)Nc2nnc3n2CCS3)cc1	none (no result: WRN inhibitor, PI5P4Ka inh)
COc1cccc(C2C(C(=O)c3cc4ccccc4o3)=C(O)C(=O)N2c2cc(C)on2)c1 (stereo not drawn)	none
Cc1cccc(Cc2cnc(N3C(=N)SC(C)C3=O)s2)c1 (stereo not drawn)	none
CCC(c1nc2ccccc2[nH]1)n1c(=O)c(-c2ccco2)nc2ccccc21 (stereo not drawn)	PI5P4Ka inh inconclusive (no result: Pol beta inh, Pol iota inh, Pol kappa inh-1, Pol eta inh-1)
COc1ccc(C(=O)c2sc3nc(-c4ccccc4)ccc3c2N)cc1OC	Pol beta inh 13µM, WRN inhibitor inconclusive, Pol iota inh inconclusive, Pol kappa inh-1 inconclusive, Pol eta inh-1 inconclusive | Pol iota confirm inconclusive | Pol eta inh-2 67
CCC(C(=O)Nc1cc(-c2nc3cccnc3s2)ccc1C)c1ccccc1 (stereo not drawn)	none (no result: WRN inhibitor, PI5P4Ka inh)
N#C/C(=C\c1cccnc1)C(=O)Nc1ccccc1[N+](=O)[O-]	Pol eta inh-1 32µM, PI5P4Ka inh inconclusive | Pol kappa inh-2 inconclusive | Pol eta inh-2 76
CN(c1ccccc1)c1ccc(/C=C(/CCC(=O)O)c2nc3ccccc3s2)cc1[N+](=O)[O-]	WRN inhibitor inconclusive, Pol iota inh 18µM, Pol kappa inh-1 32µM, Pol eta inh-1 20µM, PI5P4Ka inh inconclusive (no result: Pol beta inh) | Pol iota confirm 47 | Pol eta inh-2 67
CCOc1ccc2noc3c2c1C(=O)c1ccccc1-3	none
O=C(O)CCNc1ccc(NCCC(=O)O)c2c1C(=O)c1ccccc1C2=O	Pol beta inh 13µM, WRN inhibitor inconclusive, Pol iota inh 13µM, Pol kappa inh-1 22µM, Pol eta inh-1 4.5µM, PI5P4Ka inh -68 | TbPGK inh 16µM | Pol iota confirm 19 | Pol eta inh-2 11
CC1OC(OCC2OC(Oc3c(-c4ccc(O)cc4)oc4cc(O)cc(O)c4c3=O)C(O)C(O)C2O)C(O)C(O)C1O (stereo not drawn)	Pol beta inh inconclusive, WRN inhibitor inconclusive, Pol iota inh inconclusive, Pol kappa inh-1 28µM, Pol eta inh-1 10µM, PI5P4Ka inh -67 | TbPGK inh 5.2µM | Pol iota confirm 42 | Pol eta inh-2 60
NC(=O)Cn1c(=O)n(Cc2ccco2)c(=O)c2c3c(sc21)CCCCC3	Pol beta inh 10µM, WRN inhibitor inconclusive, Pol iota inh inconclusive, Pol kappa inh-1 25µM, Pol eta inh-1 40µM (no result: PI5P4Ka inh) | Pol iota confirm inconclusive | Pol eta inh-2 inconclusive
COc1c(O)cc2c(c1O)[C@@H]1O[C@H](CO)[C@@H](O)[C@H](O)[C@H]1OC2=O	none
Clc1ccc(C2=C3CCCCn4c(-c5ccccc5)c[n+](c43)C2)cc1	Pol beta inh inconclusive, Pol eta inh-1 inconclusive, PI5P4Ka inh inconclusive
O=C(C1CC1)N1CCc2cc(Br)cc(S(=O)(=O)N3CCN(c4cccc(C(F)(F)F)c4)CC3)c21	none (no result: WRN inhibitor, PI5P4Ka inh)
CCCCC[C@H](O)/C=C/C=C\CCCCCCCC(=O)O	none (no result: Pol beta inh, WRN inhibitor, Pol iota inh, Pol eta inh-1, PI5P4Ka inh)
O=C(NNC(=O)c1cc2ccccc2cc1O)Nc1ccccc1F	Pol beta inh inconclusive
O=C(O)C(C(=O)/C=C/c1ccco1)=C1SCCS1	Pol beta inh 25µM, WRN inhibitor inconclusive, Pol iota inh 4µM, Pol kappa inh-1 45µM, Pol eta inh-1 8.9µM, PI5P4Ka inh -62 | Pol iota confirm 53 | Pol eta inh-2 48
COc1ccc(/C=C2\C(=O)NC(=S)N2C(=O)c2ccc(C)cc2)cc1	Pol beta inh 20µM, WRN inhibitor 56.2µM, Pol iota inh 17.8µM, Pol kappa inh-1 inconclusive, Pol eta inh-1 15.8µM, PI5P4Ka inh inconclusive | Pol iota confirm inconclusive | Pol eta inh-2 inconclusive
Cc1ccc(/C=C/c2nc3sc(C(=O)O)c(C)c3c(=O)[nH]2)cc1[N+](=O)[O-]	Pol beta inh inconclusive, WRN inhibitor inconclusive, Pol eta inh-1 39.8µM, PI5P4Ka inh inconclusive | Pol iota confirm 29.9 | Pol eta inh-2 inconclusive
CCc1ccccc1Nc1nn2c(=O)c3ccc(C(=O)NCc4cccs4)cc3nc2s1	Pol beta inh 8.9µM, Pol iota inh 79µM, Pol eta inh-1 inconclusive (no result: WRN inhibitor, PI5P4Ka inh) | Pol iota confirm inconclusive | Pol kappa inh-2 inconclusive
COc1cc2c(NC3CCN(C)CC3)nc(N3CCCN(C)CC3)nc2cc1OCCCCC(N)=O	none (no result: Pol beta inh, WRN inhibitor, Pol eta inh-1, PI5P4Ka inh)
O=C(O)c1ccc(N2C(=O)c3cccc4c(C(=O)O)ccc(c34)C2=O)cc1	Pol beta inh 6.3µM, WRN inhibitor 50µM, Pol iota inh 8.9µM, Pol kappa inh-1 20µM, Pol eta inh-1 3.5µM, PI5P4Ka inh inconclusive | TbPGK inh 16µM | Pol iota confirm 15 | Pol eta inh-2 3.4
COC(=O)c1ccc(COc2ccc(/C=N/Nc3cccc(C(=O)O)c3)cc2)cc1	Pol iota inh 32µM, Pol kappa inh-1 inconclusive, Pol eta inh-1 18µM | Pol iota confirm 60 | Pol eta inh-2 27
COc1ccc(OC)c(/C=C2\SC(=S)N(NS(=O)(=O)c3ccccc3)C2=O)c1	Pol beta inh inconclusive, Pol iota inh inconclusive, PI5P4Ka inh inconclusive
O=C(NN=C1CCCC1)c1cccc(O)c1	none

Assay outcomes deposited in PubChem by National Center for Advancing Translational Sciences (NCATS).
